# An excerpt weighted towards active compounds, which were near 1.3% of everything screened.
# S1P4 antagonist: S1P4 receptor antagonists, primary screen, cell-based. actives 0.26% (n = 220,000). S1P4-expressing cells, antagonist mode, reporter read-out. AID 1510, 2009. inhibition, % at 4.98 µM. Sphingosine 1-phosphate receptor 4 (Homo sapiens), O95977; in the data active = inhibition above about 29%;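 note: 0% = wells stimulated with agonist and 100% = vehicle wells without agonist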
# Calpain2 inh: inhibitors of pig calpain II, primary screen, biochemical, fluorogenic peptide substrate, 1536-well. purified calpain II, 30 min. inhibition, % at 16 µM. actives 0.37% (n = 220,000);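 active = inhibition above about 50%, limit read from the data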
# S1P4 ag: S1P4 receptor agonists, primary screen, cell-based | Sphingosine 1-phosphate receptor 4 (Homo sapiens), O95977 | S1P4-expressing cell line, agonist reporter assay | AID 1509, 2009 | activation, % at 4.98 µM | actives 0.35% (n = 220,000); in the data active = activation above about 11%;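 note: 0% = DMSO vehicle and 100% = reference agonist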
# S1P3 antag-1: S1P3 receptor antagonists, primary screen, cell-based; Sphingosine 1-phosphate receptor 3 (Homo sapiens), Q99500; CHO S1P3 NFAT-BLA reporter, FRET fluorescence, antagonist mode; inhibition, % at 4.98 µM; actives 0.27% (n = 170,000); AID 485, 2006;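 active = inhibition above the plate cutoff, the mean inhibition of test wells on that plate plus 3 SD, cut at about 28% in these data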;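 note: cells challenged with S1P at its EC80 of 0.8 µM; blue over green emission ratio from cleaved BLA substrate after 4 h stimulation; 0% = S1P-stimulated wells and 100% = unstimulated DMSO-only wells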
# PERK inh: block of dimerizer-induced PERK translation repression, primary screen, PERK inhibitor project, CHO PERK-DD cells, SEAP luminescence, HTS; actives 0.17% (n = 220,000); inhibition, % at 5.6 µM; CHO PERK-DD fusion, SEAP luminescence translation reporter;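 active = inhibition above the mean inhibition of all tested compounds plus 3 SD, set separately per screening campaign, cut at about 2.9% in these data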;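 note: PERK kinase domain activated by AP20187 dimerizer at 100 nM; 0% = DMSO with dimerizer and 100% = rapamycin at 8.4 µM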
# Target sequence (Q9NZJ5 whole entry, looked up, the tested form may be a part): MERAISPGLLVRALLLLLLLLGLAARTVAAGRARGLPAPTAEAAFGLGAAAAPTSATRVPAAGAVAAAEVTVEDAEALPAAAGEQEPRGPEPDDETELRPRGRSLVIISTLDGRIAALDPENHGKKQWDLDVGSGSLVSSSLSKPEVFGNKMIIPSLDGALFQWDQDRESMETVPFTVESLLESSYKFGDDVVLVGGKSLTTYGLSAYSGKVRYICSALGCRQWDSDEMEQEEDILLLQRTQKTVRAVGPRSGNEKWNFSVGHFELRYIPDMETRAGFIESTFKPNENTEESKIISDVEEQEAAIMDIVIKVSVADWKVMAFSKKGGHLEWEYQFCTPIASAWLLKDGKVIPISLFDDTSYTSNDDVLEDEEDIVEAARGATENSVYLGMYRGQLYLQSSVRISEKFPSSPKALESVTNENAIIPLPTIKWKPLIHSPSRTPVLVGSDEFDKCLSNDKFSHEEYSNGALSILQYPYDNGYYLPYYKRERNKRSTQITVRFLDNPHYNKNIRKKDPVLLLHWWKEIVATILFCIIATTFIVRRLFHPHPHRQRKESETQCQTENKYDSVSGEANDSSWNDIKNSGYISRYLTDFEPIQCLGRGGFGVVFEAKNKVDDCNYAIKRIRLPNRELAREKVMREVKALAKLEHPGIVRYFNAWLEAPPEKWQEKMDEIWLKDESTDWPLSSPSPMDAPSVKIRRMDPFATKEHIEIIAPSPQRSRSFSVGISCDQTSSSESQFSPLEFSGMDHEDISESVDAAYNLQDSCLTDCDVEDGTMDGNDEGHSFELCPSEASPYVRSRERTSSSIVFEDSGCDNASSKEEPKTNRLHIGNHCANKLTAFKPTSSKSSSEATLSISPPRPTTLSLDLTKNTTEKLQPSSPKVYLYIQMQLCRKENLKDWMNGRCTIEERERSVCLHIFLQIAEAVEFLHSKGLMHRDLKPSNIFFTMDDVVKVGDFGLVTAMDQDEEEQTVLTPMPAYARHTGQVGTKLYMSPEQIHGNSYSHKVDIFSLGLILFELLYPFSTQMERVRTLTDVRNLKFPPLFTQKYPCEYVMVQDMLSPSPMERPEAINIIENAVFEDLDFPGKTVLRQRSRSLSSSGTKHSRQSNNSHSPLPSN
# S1P3 antag-2: S1P3 receptor antagonists, retest, confirmation, cell-based; AID 1429, 2008; CHO S1P3 NFAT-BLA reporter, FRET, antagonist mode; inhibition, % at 4.98 µM; shares compounds with S1P3 antag-1; actives 30% (n = 240);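 active = inhibition above the hit threshold that was computed for the earlier primary screen, cut at about 30% in these data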;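 note: 0% = S1P-stimulated wells and 100% = unstimulated DMSO-only wells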
# S1P4 ag conf: S1P4 receptor agonists, retest, confirmation, cell-based, high throughput; shares compounds with S1P4 ag; S1P4 agonist cell-based reporter assay; activation, % at 4.98 µM; actives 7% (n = 740); AID 1523, 2009; in the data active = activation above about 12%;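 note: 0% = vehicle and 100% = full reference agonist response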
# S1P1 ag: S1P1 receptor agonists, human, counter-screen for S1P4 agonist project, cell-based; activation, % at 4.98 µM; shares compounds with S1P4 ag; actives 4% (n = 740); S1P1 agonist cell-based assay, activation; in the data active = activation above about 21%;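 note: 0% = vehicle wells and 100% = reference agonist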
# S1P4 antag cf: S1P4 receptor antagonists, human, confirmation, cell-based; shares compounds with S1P4 antagonist; S1P4-expressing cell line, antagonist mode, reporter read-out; inhibition, % at 4.98 µM; actives 71% (n = 520); in the data active = inhibition above about 30%
# S1P1 antagonist: S1P1 receptor antagonists, human, counter-screen for S1P4 antagonist project, cell-based | shares compounds with S1P4 antagonist | cell-based S1P1 antagonist counterscreen, inhibition | inhibition, % at 4.98 µM | actives 37% (n = 520); in the data active = inhibition above about 40%;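 note: receptor stimulated with S1P near its EC80; 0% = agonist stimulated wells and 100% = vehicle only wells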
# * hit, by the source's call; i = inactive; . = not tested or not shown.
SMILES,S1P4 antagonist,Calpain2 inh,S1P4 ag,S1P3 antag-1,PERK inh,S1P3 antag-2,others
Cc1ccc(O)c(NC(=O)c2noc(C(C)C)c2[N+](=O)[O-])c1,2,-9,2,10,1,.,
COc1c(F)c(F)c(C(=O)Nc2ccc(-c3nc4ccccc4[nH]3)cc2)c(F)c1F,-10,-74,0,28*,1,19,
CSCCCNC(=S)N1CCc2ccccc2C1,-3,-12,0,11,1,.,
CCOC(=O)Cc1nnc2c(Nc3ccccc3F)nc3nonc3n12,-21,3,38*,9,0,.,S1P4 ag conf=-1;S1P1 ag=4
Cc1c(C=O)c(C=O)c(C)n1Cc1ccccc1,35*,29,-1,.,-1,.,S1P4 antag cf=42*;S1P1 antagonist=19
N#C/C(=C\c1coc2ccc(O)cc2c1=O)C(=O)Nc1nc2ccccc2s1,-5,-44,1,-2,1,.,
CCN(CC)c1ccc(/C=C/c2cc(-c3ccccc3)c3ccccc3n2)cc1,46*,1,8,76*,0,90*,S1P4 antag cf=91*;S1P1 antagonist=104*
Cc1onc(-c2ccccc2)c1C(=O)OCC(=O)NCc1ccc(F)cc1,-5,24,1,-7,-1,.,
CCCCNC(=O)CC1S/C(=N/N=C/c2ccc(OC)cc2)NC1=O (stereo not drawn),-5,4,12*,-14,1,.,S1P4 ag conf=-2;S1P1 ag=3
O=C1N/C(=C\c2ccc(O)cc2)C(O)=C1C=NCc1ccccc1,-7,10,0,29*,1,22,
O=C(CNC(=O)c1ccccc1)OCc1cccc([N+](=O)[O-])c1,-24,21,0,-9,0,.,
CC(=O)c1ccc(Nc2c3c(nc4ccccc24)CCCC3)cc1,-21,0,27*,29*,-1,-1,S1P4 ag conf=-1;S1P1 ag=-2
COc1ccc2cc(C(=O)NCc3ccccc3)c(=Nc3ccc(C(=O)O)cc3)oc2c1,-6,14,2,2,2,.,
CCCC(=O)Nc1ccc(Nc2ccccc2)cc1,-3,21,1,101*,0,-7,
NC(=O)c1cc2ccc(O)cc2oc1=NCc1ccccc1,-79,-423,79*,25,2,.,S1P4 ag conf=10;S1P1 ag=6
CN(C)c1ccc(/C=C/c2ccc3ccccc3n2)cc1,32*,-152,20*,46*,0,45*,S1P4 ag conf=5;S1P1 ag=-18;S1P4 antag cf=63*;S1P1 antagonist=44*
c1ccc(Oc2ccc(-c3ccnc4nc(N5CCOCC5)nn34)cc2)cc1,-2,i,2,-19,-1,.,
CCCCN(C)CC(O)Cn1cc(/C=C/C(=O)c2cccs2)c2ccccc21 (stereo not drawn),47*,0,2,33*,-1,16,S1P4 antag cf=61*;S1P1 antagonist=88*
Cn1c(-c2c(N)n(-c3ccccc3)c3nc4ccccc4nc23)nc2ccccc21,20,-46,1,68*,-2,45*,
COc1ccc(C2c3c(noc3C)CC(C)(O)C2C(C)=O)cc1 (stereo not drawn),-12,4,2,8,0,.,
O=C(COC(=O)c1cn(-c2ccccc2)nc1-c1cccs1)NC1CC1,-9,-28,34*,23,-1,.,S1P4 ag conf=-2;S1P1 ag=-12
CCN(CC)S(=O)(=O)c1ccc(C(=O)NCCN(C)C)cc1,-7,14,-1,-24,1,.,
CCN(CC)CCCNC(=O)Cn1ccc2ccccc2c1=O,-16,-17,2,-8,0,.,
CCOC(=O)c1cnc(SC2CC(=O)N(c3ccccc3)C2=O)nc1N (stereo not drawn),-11,-6,-1,.,0,.,
CC(C)N1C(=S)N(Cc2ccco2)C(=O)C1CC(=O)Nc1ccccc1 (stereo not drawn),-17,-22,3,-8,0,.,
SMILES,S1P4 antagonist,Calpain2 inh,S1P4 ag,S1P3 antag-1,PERK inh,S1P3 antag-2,others
O=C1N/C(=N\S(=O)(=O)Cc2ccccc2)S/C1=C/c1cc([N+](=O)[O-])ccc1O,44*,14,0,32*,1,25,S1P4 antag cf=59*;S1P1 antagonist=50*
O=S(=O)(c1ccc(Br)s1)N1CCNCC1,-14,1,3,-10,1,.,
O=C(O)c1cc(-c2ccc3c(c2)OCCO3)n[nH]1,5,-19,-6,5,2,.,
COc1cc(/C=C(/C#N)C(=O)c2c(C)[nH]c3ccccc23)ccc1OCC#N,3,-6,1,30*,0,-6,
Cc1cc2c(NS(=O)(=O)c3ccc(F)cc3)cccc2nn1,-6,7,116*,-6,2,.,S1P4 ag conf=-1;S1P1 ag=2
O=C(Nc1ccc(F)cc1)C(Cc1ccccc1)n1cccc1 (stereo not drawn),-11,5,1,36*,0,10,
COc1ccc(OC)c(N(CC(=O)Nc2cccc(C(F)(F)F)c2)S(C)(=O)=O)c1,-11,10,2,-10,-1,.,
Cc1ccc(NC(=O)Cn2cccc2)cc1C,-19,6,1,-11,0,.,
O=C(Nc1ccc(F)cc1)Nc1cc(OCC(F)(F)F)cc(OCC(F)(F)F)c1,100*,25,-1,35*,0,10,S1P4 antag cf=110*;S1P1 antagonist=-29
CCOC(=O)C1(CCCc2ccccc2)CCN(C2CCN(C(C)=O)CC2)CC1,-2,9,0,-7,1,.,
CCOC(=O)COc1cccc2c(=O)n(CC(=O)NCc3ccc(F)cc3)ccc12,33*,-9,-1,30*,0,0,S1P4 antag cf=30*;S1P1 antagonist=73*
Oc1ccc2ccccc2c1N=Nc1ccccc1F,1,14,1,-10,-1,.,
C=CCc1c(C)nc(N2CCSCC2)[nH]c1=O,4,-16,1,-4,2,.,
CC(C)(C)OC(=O)NCCCC[C@H](NC(=O)c1nc[nH]c1C(=O)N[C@@H](CCCCNC(=O)OC(C)(C)C)C(=O)OC(C)(C)C)C(=O)OC(C)(C)C,.,47,.,.,.,.,
Cc1ccn2cc(C(=O)NCc3ccco3)nc2c1,1,-5,1,30*,1,-13,

# High-throughput results (PubChem BioAssay)
